From PubChem BioAssay
The sample as a whole holds a higher share of hits than the screen did.
IDE exosite FP – exo-site inhibitors of human insulin-degrading enzyme; P14735; purified IDE, FL-6b probe fluorescence polarization; hits give low values; z-score at 20 µM; 6.3% of 17,000 active;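 active = z-score of -3 or lower, meaning strong loss of probe binding signal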;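 note: His-tagged human IDE residues 42-1019 made in E. coli with 30 nM FL-6b probe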
* hit, by the source's call.

SMILES	IDE exosite FP
O=C(C1CCOCC1)N1CC(=O)N2[C@H](CO)[C@@H](c3ccc(-c4ccccc4F)cc3)[C@@H]2C1	-4.83*
O=C1CN(S(=O)(=O)Cc2ccccc2)C[C@H]2[C@@H](c3ccc(C#Cc4cccnc4)cc3)[C@@H](CO)N12	-5.82*
O=C(C1CCC1)N1CC(=O)N2[C@@H](CO)[C@H](c3ccc(C#Cc4cccc(F)c4)cc3)[C@@H]2C1	-3.37*
CN1C(=O)c2cc(NC(=O)Cc3cccs3)ccc2OC[C@H]2O[C@@H](CC(=O)NCCCN3CCOCC3)CC[C@@H]21	-0.503
CCCC#Cc1ccc([C@H]2[C@H](CO)N3CCCCN(Cc4ccncc4)C[C@@H]23)cc1	-0.409
CN1C(=O)c2cc(NS(=O)(=O)CC(F)(F)F)ccc2OC[C@H]2O[C@@H](CC(=O)NCC3CCCCC3)CC[C@@H]21	-0.473
COc1cccc(NC(=O)C[C@H]2CC[C@H]3[C@@H](COc4ccc(NS(=O)(=O)c5cccc(F)c5)cc4C(=O)N3C)O2)c1	-0.206
COc1ccc(-c2ccc([C@H]3[C@@H](CO)N4C(=O)CN(C(=O)c5cccnc5)C[C@H]34)cc2)cc1	-4.9*
Cc1cccc(-c2ccc([C@H]3[C@H](CO)N4CCCCN(C(=O)c5ccc6c(c5)OCO6)C[C@@H]34)cc2)c1	-2.15
COc1ccc(-c2ccc([C@@H]3[C@@H](CO)N4C(=O)CN(C(=O)C5CCCC5)C[C@H]34)cc2)cc1	0.568
C[C@@H](NC(=O)C[C@H]1CC[C@@H]2[C@H](COC[C@@H](O)CN2Cc2ccc(C(F)(F)F)cc2)O1)c1ccccc1	1.86
CCS(=O)(=O)Nc1ccc2c(c1)C(=O)N(C)[C@H]1CC[C@H](CC(=O)NCc3ccc(OC)cc3)O[C@H]1CO2	-0.295
C[C@@H]1CN([C@@H](C)CO)C(=O)c2cc(-c3ccc(F)cc3)cnc2O[C@H]1CN(C)S(C)(=O)=O	0.988
CCN1CC(=O)N2[C@H](CO)[C@H](c3ccc(-c4ccccc4F)cc3)[C@@H]2C1	-0.0549
Cc1ccccc1S(=O)(=O)N1CCCCN2[C@H](CO)[C@@H](c3ccc(-c4cncnc4)cc3)[C@H]2C1	3.33
O=C(NC1CCCC1)N1CCCCN2[C@H](C1)[C@H](c1ccc(/C=C/c3ccccc3)cc1)[C@@H]2CO	-13.2*
COCC(=O)N1CC2(C1)CN(S(C)(=O)=O)[C@H](CO)c1c2c2ccc(OC)cc2n1C	0.499
CCS(=O)(=O)Nc1ccc2c(c1)C(=O)N(C)[C@H]1CC[C@H](CC(=O)NC3CCCCC3)O[C@@H]1CO2	0.771
O=C(NC1CCCCC1)N1CC(=O)N2[C@H](CO)[C@H](c3ccc(/C=C/c4ccccc4)cc3)[C@@H]2C1	-10.3*
Cc1ccc(S(=O)(=O)N(C)C[C@H]2OCCCC[C@H](C)Oc3ccc(NC(=O)c4ccncc4)cc3C(=O)N([C@H](C)CO)C[C@H]2C)cc1	0.98
O=C(c1cnccn1)N1CC(=O)N2[C@H](CO)[C@@H](c3ccc(-c4cccc(F)c4)cc3)[C@@H]2C1	-3.68*
C/C=C/c1ccc([C@H]2[C@@H](CO)N(C(=O)COC)[C@H]2CNC(=O)C2CCC2)cc1	0.35
O=C1CN(S(=O)(=O)c2ccccc2)C[C@@H]2[C@H](c3ccc(C#Cc4ccccc4)cc3)[C@H](CO)N12	-5.19*
COCC(=O)N1CC2(C1)[C@@H](c1ccccc1)[C@@H](CO)N2C(=O)NC1CCCC1	-1
Cc1cccc(-c2ccc([C@@H]3[C@@H](CO)N4CCCCN(S(=O)(=O)c5cccs5)C[C@@H]34)cc2)c1	-3.77*
SMILES	IDE exosite FP
COc1ccc(-c2ccc([C@@H]3[C@H]4CN(C(=O)C5CC5)CC(=O)N4[C@H]3CO)cc2)cc1	-2.39
COc1ccccc1C#Cc1ccc([C@@H]2[C@H]3CN(C(=O)C4CCC4)CCCCN3[C@H]2CO)cc1	-6.82*
O=C(c1cccnc1)N1CC(=O)N2[C@H](C1)[C@@H](c1ccc(-c3cccnc3)cc1)[C@@H]2CO	-1.93
O=C(c1ccccc1F)N1CC(=O)N2[C@H](CO)[C@H](c3ccc(-c4cccnc4)cc3)[C@@H]2C1	0.931
COc1ccc(-c2ccc([C@H]3[C@@H](CO)N4C(=O)CN(C(=O)C5CCC5)C[C@@H]34)cc2)cc1	1.68
OC[C@H]1[C@H](c2ccc(-c3ccccc3)cc2)[C@H]2CN(CCC(F)(F)F)CCCCN21	0.509
COc1ccccc1CN1C[C@@H]2N[C@H](C1)[C@@H]2c1ccc(-c2cccnc2)cc1	-2.29
COc1cccc(-c2ccc3c(c2)[C@@H]2[C@@H](CCN2C(=O)c2ccccc2F)[C@@H](CO)N3C)c1	0.815
CCCC#Cc1ccc([C@@H]2[C@H](CO)N3C(=O)CN(C(=O)Nc4ccccc4F)C[C@@H]23)cc1	1.69
CC[C@H]1C/C=C\C[C@@H](c2ccc(OC)cc2OC)NC(=O)[C@@H](C)CC(=O)N1	0.932
COCC(=O)N1CCCCN2[C@H](CO)[C@@H](c3ccc(-c4cccc(C)c4)cc3)[C@@H]2C1	-5.29*
CCCNC(=O)N1[C@@H](CO)[C@@H](c2ccc(-c3ccccc3)cc2)[C@@H]1CNC(C)=O	0.866
N#C[C@@H]1[C@H](c2ccc(C#CC3CCCCC3)cc2)[C@H](CO)N1S(=O)(=O)c1ccccc1	1.98
COc1cccc(CN2CCCCN3[C@H](CO)[C@H](c4ccc(-c5cccc(C#N)c5)cc4)[C@@H]3C2)c1	0.952
C[C@@H]1CN([C@@H](C)CO)C(=O)c2ccccc2-c2ccccc2CO[C@H]1CN(C)C(=O)Nc1ccnc(N2CCOCC2)c1	0.0803
C[C@H](NC(=O)C[C@H]1C=C[C@@H](NS(=O)(=O)c2cccc(F)c2)[C@@H](CO)O1)c1ccccc1	2.93
COc1cccc(-c2ccc([C@@H]3[C@H]4CN(C(=O)NC(C)C)CCCCN4[C@H]3CO)cc2)c1	-8.03*
O=C(c1ccc(F)cc1)N1C[C@@H]2N[C@H](C1)C2c1ccc(-c2cccnc2)cc1 (stereo not given in full)	-0.186
COC(=O)C[C@@H]1CC[C@H]2[C@@H](COC[C@@H](O)CN2S(=O)(=O)c2cn(C)cn2)O1	-0.00899
O=C(C1CCCC1)N1CC(=O)N2[C@H](CO)[C@@H](c3ccc(C#CC4CCCC4)cc3)[C@@H]2C1	0.249
N#C[C@H]1[C@H](c2ccc(C3=CCCCC3)cc2)[C@@H](CO)N1S(=O)(=O)c1ccccc1	0.638
C/C=C/c1ccc([C@@H]2[C@@H](CO)N[C@@H]2CN(CC)C(=O)CN2CCOCC2)cc1	-1.68
CN1c2ccc(Br)cc2[C@@H]2[C@@H](CCN2C(=O)Nc2cccc(F)c2)[C@H]1CO	1.56
O=C(Nc1ccccc1)N1CCCCN2[C@@H](CO)[C@H](c3ccc(C#Cc4cccnc4)cc3)[C@@H]2C1	-5.33*
O=C(c1ccccn1)N1CC(=O)N2[C@H](CO)[C@H](c3ccc(-c4cccc(F)c4)cc3)[C@@H]2C1	2.62
O=C(C1CCC1)N1CC(=O)N2[C@H](C1)[C@@H](c1ccc(C#Cc3cccc(F)c3)cc1)[C@@H]2CO	-1.26
CC(=O)N1CCCCN2[C@H](CO)[C@H](c3ccc(-c4ccc(C)cc4)cc3)[C@H]2C1	-1.76
C[C@H]1CC(=O)N[C@H](c2ccccc2)C/C=C\C[C@@H](c2ccc3c(c2)OCO3)NC1=O	0.149
COc1ccc2c3c([nH]c2c1)[C@H](CO)N(C(C)=O)CC31CN(Cc2ccccc2Cl)C1	0.558
